This is a sample that favours compounds with a hit; in the whole collection about 3.5% have one here.
Pf apPOL block = Pf-apPOL inhibitors, biochemical, fluorescence. inhibition, % at 10 µM. actives 0.25% (n = 210,000). AID 1794808, 2022. Plasmodium falciparum apicoplast DNA polymerase (apPOL). Recombinant Pf-apPOL, molecular beacon fluorescence, 1.5 h
mHTT-CaM PPI inh = mutant huntingtin-calmodulin interaction inhibitors – biochemical, AlphaScreen, primary screen; P42858; AlphaScreen His-mHTT/GST-CaM binding, luminescence; AID 1671202, 2021; inhibition, % at 15 µM; actives 3.6% (n = 190,000);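 further: 0% = both proteins with DMSO and 100% = one protein alone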
* marks the source's active call; other numbers are inactive results. No stated cut-off is given here; in the data, active means inhibition above about 50%; inactive means the rest.

What do the screens show for `CC(=O)c1cccc(NC(=O)Cc2c(C)nc(SCc3cccc(Cl)c3)[nH]c2=O)c1`?
Pf apPOL block: -5.3; mHTT-CaM PPI inh: 51.2*

How did Cc1cc2c(N3CCCC(C(=O)NCCN4CCCCCC4)C3)nccc2s1 (configuration not stated) do in these assays?
Pf apPOL block: -5.4; mHTT-CaM PPI inh: 99.9*

How did CC1CCCC(C)N1CC(O)COc1ccc(N=Cc2ccccc2)cc1 (configuration not stated) do in these assays?
Pf apPOL block: -17.4; mHTT-CaM PPI inh: 15.0

Results for COc1ccccc1C(=O)N1CCN(C2=NN=C(c3ccccc3)CS2)CC1 ?
Pf apPOL block: 0.7; mHTT-CaM PPI inh: 78.9*

How did Cc1c(C(=O)Nc2ccc3c(c2)OCO3)sc2ncnc(N3CCCCC3)c12 do in these assays?
Pf apPOL block: -25.6; mHTT-CaM PPI inh: 12.0

Results for CSc1ccc(Cl)c(C(=O)Nc2c(C)n(C)n(-c3ccccc3)c2=O)c1 ?
Pf apPOL block: 62.8*; mHTT-CaM PPI inh: -2.0

How did COc1ccc(NC(=O)C2(C)Oc3cccnc3N(C)C2=O)cc1 (configuration not stated) do in these assays?
Pf apPOL block: 4.5; mHTT-CaM PPI inh: 1.3

Results for Cc1ccc(-c2nc(C(=O)NCCc3ccccc3)cs2)n1C ?
Pf apPOL block: 1.1; mHTT-CaM PPI inh: 98.7*

Results for Cc1ccc(-c2ccc(CN3C(C(C)C)C(=O)N(Cc4cn(CC5CCCCC5)nn4)CCS3(=O)=O)cc2)cc1 (configuration not stated) ?
Pf apPOL block: 2.7; mHTT-CaM PPI inh: 17.1

What do the screens show for `COc1cccc(C(=O)N2CCN(c3ccc(Nc4ccccn4)nn3)CC2)c1OC`?
Pf apPOL block: -8.7; mHTT-CaM PPI inh: 14.2

What do the screens show for `Cc1ccc(NC(=O)N2CCCC2c2cc(C)on2)c(C)c1` (configuration not stated)?
Pf apPOL block: 2.1; mHTT-CaM PPI inh: -1.9

Results for COc1ccc(Nc2nc(Cl)nc(Nc3ccc(OC)c(OC)c3)n2)cc1OC ?
Pf apPOL block: -5.5; mHTT-CaM PPI inh: 44.0

How did Cc1ccc(S(=O)(=O)c2cc3c(=O)n4cc(C)ccc4nc3n(Cc3ccco3)c2=N)cc1 do in these assays?
Pf apPOL block: -2.9; mHTT-CaM PPI inh: 6.0

Results for CC(C)CNC(=O)c1cn2cc(-c3ccc(C(F)(F)F)cc3)ccc2n1 ?
Pf apPOL block: 8.3; mHTT-CaM PPI inh: 25.8

What do the screens show for `CC(C)(C)c1cc(C(=O)Nc2cc(F)ccc2F)nc2ccnn12`?
Pf apPOL block: -1.9; mHTT-CaM PPI inh: -9.9

What do the screens show for `COC(c1cccs1)c1c(C)[nH]c2ccccc12` (configuration not stated)?
Pf apPOL block: 3.6; mHTT-CaM PPI inh: 60.0*

How did COc1cc(C(=O)Nc2nc(-c3ccccn3)cs2)cc(OC)c1OC do in these assays?
Pf apPOL block: 5.4; mHTT-CaM PPI inh: 100.0*

What do the screens show for `O=C(CN1CCN(C2c3ccccc3-c3ccccc32)CC1)Nc1ccc(F)c(F)c1`?
Pf apPOL block: -3.7; mHTT-CaM PPI inh: 74.0*

Results for COc1ccc(NC(=O)N2CCC(N3CCN(Cc4ccc(C)cc4)C3=O)CC2)cc1 ?
Pf apPOL block: -7.2; mHTT-CaM PPI inh: 17.6

What do the screens show for `COc1cccc(C2Oc3c(OC)cccc3C3CC(c4ccc(C)o4)=NN32)c1` (configuration not stated)?
Pf apPOL block: -15.5; mHTT-CaM PPI inh: 57.0*

Results for Cn1cc(C2=CCN(S(=O)(=O)c3ccc(C(C)(C)C)cc3)CC2)c2cccnc21 ?
Pf apPOL block: -7.1; mHTT-CaM PPI inh: 19.4

Results for CSc1ccc(C(=O)O)s1 ?
Pf apPOL block: 88.2*; mHTT-CaM PPI inh: 1.7

How did COc1ccc(Br)cc1C1=N/C(=C/c2ccc(Cl)cc2)C(=O)O1 do in these assays?
Pf apPOL block: -3.4; mHTT-CaM PPI inh: 4.0

What do the screens show for `O=C(c1ccc(Br)o1)N1CCc2nc(-c3ccc(Cl)cc3)ncc2C1`?
Pf apPOL block: 1.3; mHTT-CaM PPI inh: 5.6

Results for CC1C(=O)N2CCCc3cc(NC(=O)COc4ccc5ccccc5c4)cc1c32 (configuration not stated) ?
Pf apPOL block: -12.3; mHTT-CaM PPI inh: 51.5*

How did O=C(C=Cc1ccccc1)NNC(=O)CSCc1cccc2ccccc12 do in these assays?
Pf apPOL block: -3.6

What do the screens show for `O=c1ccc(-c2ccc(F)cc2)nn1CCc1nc(-c2ccc(F)cc2)no1`?
Pf apPOL block: -5.1; mHTT-CaM PPI inh: 70.4*

What do the screens show for `Cc1cccc(N=Cc2cc(Cl)cc([N+](=O)[O-])c2O)c1`?
Pf apPOL block: -4.4; mHTT-CaM PPI inh: 14.0

How did c1ccc(CN2CCc3nc(Nc4ccc5c(c4)OCCO5)ncc3C2)cc1 do in these assays?
Pf apPOL block: -3.7; mHTT-CaM PPI inh: 31.8

Results for O=C(NC1CCCCC1)C1c2ccccc2C(=O)N1C1CCCCC1 (configuration not stated) ?
Pf apPOL block: -3.5; mHTT-CaM PPI inh: 9.0

Screening data from PubChem.
